# Laboratory results taken from publication PMC4336329 (PLoS ONE, 2015).
# In all, about 310,000 compounds went through this assay and about 14,000 (4.5%) showed an effect of 50% or more. Effects have a minus sign here. The sample as a whole holds a higher share of strong results than the screen did.
# Target: human ether-à-go-go-related gene (hERG) potassium channel (human, UniProt Q12809)
# Experiment: primary screen, population patch clamp on CHO cells stably expressing hERG; higher = less effect of the substance
# 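Also: peak tail current of the secondary pulse compared with the same well before compound.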
# Sequence of human ether-à-go-go-related gene (hERG) potassium channel (Q12809 whole entry, looked up): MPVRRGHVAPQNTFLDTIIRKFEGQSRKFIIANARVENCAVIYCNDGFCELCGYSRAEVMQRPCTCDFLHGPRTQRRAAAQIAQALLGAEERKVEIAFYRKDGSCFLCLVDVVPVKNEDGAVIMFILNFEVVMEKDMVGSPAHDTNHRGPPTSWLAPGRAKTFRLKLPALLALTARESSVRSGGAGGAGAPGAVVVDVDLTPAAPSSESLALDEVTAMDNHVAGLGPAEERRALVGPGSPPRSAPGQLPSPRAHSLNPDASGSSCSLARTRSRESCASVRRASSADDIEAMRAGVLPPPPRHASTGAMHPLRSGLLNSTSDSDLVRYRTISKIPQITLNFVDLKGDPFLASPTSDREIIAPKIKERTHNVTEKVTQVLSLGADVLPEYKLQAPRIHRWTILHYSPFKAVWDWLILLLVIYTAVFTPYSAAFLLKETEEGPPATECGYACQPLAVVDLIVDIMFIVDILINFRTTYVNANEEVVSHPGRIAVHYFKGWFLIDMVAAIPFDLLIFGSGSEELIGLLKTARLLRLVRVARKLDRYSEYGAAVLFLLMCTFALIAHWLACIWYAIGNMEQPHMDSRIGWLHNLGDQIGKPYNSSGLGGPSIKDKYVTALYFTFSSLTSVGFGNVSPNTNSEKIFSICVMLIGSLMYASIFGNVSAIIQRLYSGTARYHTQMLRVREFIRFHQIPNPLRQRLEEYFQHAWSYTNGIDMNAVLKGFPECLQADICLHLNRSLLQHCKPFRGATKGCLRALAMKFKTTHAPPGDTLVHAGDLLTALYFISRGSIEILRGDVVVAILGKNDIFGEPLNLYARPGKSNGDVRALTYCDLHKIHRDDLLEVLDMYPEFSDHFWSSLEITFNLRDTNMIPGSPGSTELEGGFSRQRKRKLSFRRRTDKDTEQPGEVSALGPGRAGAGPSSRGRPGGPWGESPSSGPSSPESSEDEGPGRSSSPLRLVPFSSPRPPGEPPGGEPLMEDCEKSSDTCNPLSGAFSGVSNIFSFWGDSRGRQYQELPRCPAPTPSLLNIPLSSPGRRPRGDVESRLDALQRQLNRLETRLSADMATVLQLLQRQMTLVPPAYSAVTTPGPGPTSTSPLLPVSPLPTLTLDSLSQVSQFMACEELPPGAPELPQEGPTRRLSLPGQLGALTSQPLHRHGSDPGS
row,SMILES,"hERG current change (%, negative = inhibition) at 10uM"
1,CN(Cc1ccon1)C(=O)CCc1nnc(Cc2ccc(-c3ccccc3)cc2)o1,-20%
2,Cc1ccc(-c2c(NC(=O)c3ccco3)oc3ccccc3c2=O)cc1,10.1%
3,CCCCN(CC)CCNC(=O)Cn1cc2c(n1)-c1c(oc(C(=O)N3CCCC3)c1C)CC2,-27.9%
4,CCOc1ccc(-c2csc(NC(=O)C3CCCO3)n2)cc1 (centres unmarked),4.35%
5,COc1ccccc1N1CCN(Cc2cn[nH]c2-c2ccc(F)cc2)CC1,-55.3%
6,CCC(C)c1ccc(NC(=O)CSc2nncn2N)cc1 (centres unmarked),-27.5%
7,Cc1ccccc1NC(=S)NCC(c1cccnc1)N1CCOCC1 (centres unmarked),-4.07%
8,Cc1ccc(S(=O)(=O)N(CC(=O)Nc2ccc(C(N)=O)cc2)C(=O)N2CCN(C)CC2)cc1,-0.0686%
9,CCCC1(c2ccccc2)NC(=O)N(CC(=O)Nc2cc(C)on2)C1=O (centres unmarked),23.6%
10,CCN(Cc1ccc(C#CCCO)cc1)CC1CCCN(CCc2cccc(OC)c2)C1 (centres unmarked),-58.5%
11,CCOC(=O)N1CCN(C(=O)CCn2c(=S)[nH]c3cc(OCC)c(OCC)cc3c2=O)CC1,-7.21%
12,COc1ccc(C(=O)c2nccc3cc(OC)c(OC)cc23)cc1OC,6.21%
13,Cc1ccc(C(=O)N/C(=C\c2ccc(Cl)cc2)C(=O)NCCN2CCOCC2)cc1,-75.1%
14,CC1CCN(S(=O)(=O)c2ccc(NC(=O)CCN3C(=O)C4CC=CCC4C3=O)cc2)CC1 (centres unmarked),-25.3%
15,COC(=O)C1=C(C(=O)OC)C(c2cc([N+](=O)[O-])ccc2O)c2sc(=O)[nH]c2S1 (centres unmarked),1.28%
16,OCC[C@H]1C[C@H](O)[C@@H](O)[C@]2(OCCc3ccccc32)O1,2.59%
17,COc1ccccc1N(CC(=O)Nc1ccc(F)c(F)c1)S(C)(=O)=O,-1.01%
18,COc1ccc(C2c3sc(=O)[nH]c3SC3C4CCC(C4)C23)cc1OC (centres unmarked),-17.5%
19,CC(C)c1csc2nc3n(c(=O)c12)CCCCC3,-10.7%
20,Cc1ccc2[nH]c3c(=O)n(CC(=O)NCCCN4CCN(c5ccc(F)cc5)CC4)ncc3c2c1,14.8%
21,Cc1ccc(C(=O)N2CCC(C)CC2)cc1S(=O)(=O)N1CCCCC1,-10.2%
22,CCN(CC)CCNC(=O)c1cc(S(=O)(=O)N2CCc3ccccc32)cn1C,-66.1%

row,SMILES,"hERG current change (%, negative = inhibition) at 10uM"
1,Cc1occc1-c1nnc(SCC(=O)N2CCN(c3ccccc3)CC2)n1C,-27.8%
2,CCOc1ccc(-c2nnc(SCc3nc4ccccc4[nH]3)n2N)cc1,-34.3%
3,CCOC(=O)c1c(C)[nH]c(C)c1S(=O)(=O)NCc1cc(C)ccc1C,-6.49%
4,CCN1C(=O)C(CC(=O)Nc2ccc(OC)cc2)N(CCCN2CCN(c3ccc(OC)cc3)CC2)C1=S (centres unmarked),-68%
5,CCOC(=O)c1sc(=S)n(-c2cccc(OC)c2)c1N,-7.09%
6,COc1ccc(CCNCC(O)COc2cccc(Br)c2)cc1OC (centres unmarked),-67.3%
7,COCC(=O)N1CCN(c2cccc(Cl)c2)CC1,-8.46%
8,Cl.OCCNCc1c(OCc2ccc(Cl)cc2)ccc2ccccc12,-77.4%
9,COc1ccc(C(CNC(=O)c2cc3ccccc3o2)N2CCCCC2)cc1 (centres unmarked),-51.6%
10,Cc1ccc2nc(-c3cccc(NC(=O)c4ccco4)c3)[nH]c2c1,-30.7%
11,O=C(O)c1ccc(N2CCN(Cc3ccc4c(c3)OCO4)CC2)c([N+](=O)[O-])c1,17.3%
12,Cc1cc(C)cc(NC(=O)N2CCCC2C(=O)Nc2ccc(-n3cnnn3)cc2)c1 (centres unmarked),-54.1%
13,Cn1c(SCC(=O)Nc2nccs2)nnc1C12CC3CC(CC(C3)C1)C2,-6.22%
14,CN1CCN(c2ccccc2NC(=O)c2cc3c(s2)-c2ccccc2OC3)CC1,-51.3%
15,CCC(=O)Nc1sc2c(c1C(N)=O)CCN(Cc1ccccc1)C2.Cl,-53.3%
16,CC(C)COc1ccc(C(=O)OCC(=O)N(C)CC(=O)Nc2ccc(F)cc2)cc1,6.57%
17,O=C(CSc1ncn[nH]1)Nc1ccc(Br)cc1F,-5.57%
18,COc1ccc(OC)c(N/C(=N/c2nc(C)cc(C)n2)NC(C)=O)c1,14.5%
19,COc1ccccc1/C=C(\C#N)C(=O)c1cccn1C,5.95%
20,C/C=C(/C)C(=O)O[C@@H]1c2c(ccc3ccc(=O)oc23)OC(C)(C)[C@@H]1OC(=O)/C(C)=C\C,-8.07%
21,CC(=O)N[C@@H](C)c1nc2ccccc2n1CCCN1CCN(c2nc(-c3ccc(C)cc3)cs2)CC1,-56.2%
22,COc1ccc(N2CCN(C(=O)C3(C)CC3(Cl)Cl)CC2)cc1 (centres unmarked),2.66%

row,SMILES,"hERG current change (%, negative = inhibition) at 10uM"
1,Cc1oc(-c2ccc(Cl)cc2)nc1CN1CCC(C(=O)NCCCN2CCOCC2)CC1,-26.5%
2,O=C(c1ccc(-n2cncn2)c([N+](=O)[O-])c1)N1CCN(S(=O)(=O)c2ccc(Cl)cc2)CC1,-61.4%
3,COc1ccc(N2CCN(C(=O)c3ccc(NS(=O)(=O)c4ccc(F)c(F)c4)cc3)CC2)cc1,-44.3%
4,O=C(Nc1ncc(Cc2ccccc2)s1)C1COc2ccccc2O1 (centres unmarked),-0.581%
5,COc1ccc(C(=O)c2c3ccc([N+](=O)[O-])cc3[n+]([O-])n2CCC[NH3+])cc1.[Cl-],-47.4%
6,COc1cccc(N2CCN(c3ccc(N4C(=O)CCC4=O)cc3[N+](=O)[O-])CC2)c1,13.7%
7,O=C(Nc1cccc(S(=O)(=O)N2CCCC2)c1)c1cccc(S(=O)(=O)N2CCOCC2)c1,-15.5%
8,Cc1cccc(NC(=O)C(Cc2ccccc2)n2cccc2)c1 (centres unmarked),-51.2%
9,Cc1nn(CC(=O)NC2(C#N)CCCCC2)c(C)c1[N+](=O)[O-],3.09%
10,Cl.NNc1nc(-c2ccccc2)cs1,29.7%
11,CCOCCCNCc1ccc(OCc2ccccc2Cl)cc1,-46.9%
12,O=C(C[n+]1cccc(CNC(=O)c2ccc(OC(F)F)cc2)c1)c1ccccc1.[Cl-],-14.7%
13,CC(CC(=O)NC1CCCCC1)S(=O)(=O)c1ccc2c(c1)CCN2C(=O)C1CC1 (centres unmarked),28.2%
14,O=C(COc1ccccc1)N1CCN(S(=O)(=O)c2cccc([N+](=O)[O-])c2)CC1,-47.3%
15,CCN1CCN(CCNC(=O)c2ccc3c(c2)N(Cc2ccc(F)cc2)C(=O)/C(=C/c2ccccc2)S3)CC1,-42.7%
16,Cc1nn(-c2ccccc2)c2c1C1(C(=O)N(C(C)C)c3ccccc31)C(C#N)=C(N)O2 (centres unmarked),-1.88%
17,CCN1CCN(C(=O)N(c2ccccc2)c2ccccc2)CC1,11.9%
18,COc1ccc([N+](=O)[O-])cc1NC(=O)C(C)OC(=O)C1CC(=O)N(Cc2ccco2)C1 (centres unmarked),-57.4%
19,O=C1NCC(COc2ccc(Cl)cc2)O1 (centres unmarked),48.4%
20,CN(C)CCCO/N=C(\c1ccccc1)c1ccncc1.O=C([O-])C(=O)[O-],5.25%
21,O=C(NNc1nc2ccccc2s1)c1ccccc1F,-7.04%
22,N#Cc1c(Cl)nsc1NCCN1CCOCC1,15.4%

row,SMILES,"hERG current change (%, negative = inhibition) at 10uM"
1,COC(=O)c1ccc(-c2ccc(/C=N/N3C(=O)C4C5C=CC(CC5)C4C3=O)o2)cc1 (centres unmarked),-16.1%
2,CCOc1ccc(CN2CCC(C(=O)N3CCN(c4ccccc4F)CC3)CC2)cc1OC.O=C(O)C(=O)O,-64.8%
3,CCN(CC)S(=O)(=O)c1cc(C(=O)Nc2cccnc2Cl)ccc1Cl,8.87%
4,Cc1ccc(CN2CCC(N3CCC(C(=O)NCC4CCCO4)CC3)CC2)o1 (centres unmarked),-4.02%
5,CCOc1[nH]n(-c2ccccc2)c(=O)c1C=NCc1cccnc1,-48.8%
6,CCc1ccccc1NC(=S)N(CCN1CCCCCC1)Cc1ccco1,-46.8%
7,COc1cccc(NC(C)C(=O)N2CC(C)OC(C)C2)c1 (centres unmarked),-1.96%
8,Cc1cccc(N2CCN(C(=O)c3ccc4c(c3)NC(=O)C(CSCc3cccc(F)c3)N4)CC2)c1C (centres unmarked),15.9%
9,Cc1cccc(N2CCN(c3cc(C)nc4nnnn34)CC2C)c1 (centres unmarked),-53.1%
10,COc1cccc(-c2cccc(NC(=O)C3CCN(Cc4ccc(CO)o4)CC3)c2)c1,-32.5%
11,CC(C)C[C@H](NC(=O)N1CC(=O)Nc2ccccc21)C(=O)N[C@@H](Cc1ccccc1)C(=O)O,13.2%
12,CCN(Cc1ccccc1)C(=O)CCS(=O)(=O)c1ccc2c(c1)n(C)c(=O)c(=O)n2C,-15%
13,O=S(=O)(Nc1nc2ccccc2nc1NCc1ccco1)c1cccs1,4.13%
14,CCC(=O)NC(=S)Nc1ccc(-c2nc3ccccc3s2)cc1,-2.92%
15,CC(=O)Cc1c(C(=O)O)c(C)nn1-c1ccccc1,21.5%
16,O=C(CSc1nnc(CNC(=O)c2cccs2)o1)NC1CCCCC1,-24%
17,Cc1ccc(C(=O)N/C(=C\c2ccc(Cl)cc2)C(=O)NCCCN2CCOCC2)cc1,-72.5%
18,O=C1CN(C(=O)CN2CCCC2)C(c2ccccc2)c2cc(Br)ccc2N1 (centres unmarked),-46.6%
19,O=C(c1cc2c(=O)oc3ccccc3c2s1)N1CCOCC1,-0.51%
20,NC(=O)c1ccccc1NC(=O)CN1CCCCCC1,11.1%
